Screening results as filed in PubChem BioAssay.
The list is not random: actives were taken first. Their share in the collection is about 0.52%.
GCN5L2 inh – inhibitors of human GCN5L2 histone acetyltransferase. Q92830. GCN5L2 HAT assay, ThioGlo1 CoA-SH fluorescence. Potency, µM (top dose mostly 58.9 µM), inactives show top-dose activity change, negative = inhibition, most hits filed as inhibitors. 0.21% of 390,000 active
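Free CoA generated was detected with ThioGlo1 (50uM) fluorescence at Ex340nm/Em540nm, read immediately and after 20 min at room temperature. Enzyme, 20 nM in HEPES pH 7.5 buffer, saw compounds 15 min before adding 75uM H3(1-25) peptide and 70uM acetyl-CoA.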
Tb PFK inh – blocks T. brucei phosphofructokinase. 0.17% of 330,000 active. O15648. T. brucei PFK, ADP-Glo luminescence. Potency, µM (top dose mostly 57.5 µM), without a hit: at the highest dose activity, negative = inhibition, hits mostly inhibitors;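 further: 0% = uninhibited 1x PFK enzyme wells and -100% = no-enzyme wells; nearly all actives have a fitted effect of over 60% in size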
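PFK 1.25 nM, F6P 0.5 mM, ATP 0.1 mM, 0.1 M TEA pH 8.0, 5 mM MgCl2, 0.01% Tween20, 0.1% BSA; 45 min RT. ADP-Glo readout. qHTS titration up to 57 uM; curves fitted, compounds curve-classed.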
Tb PGK inh – T. brucei PGK inhibition; PGK/GAPDH coupled, Kinase-Glo luminescence, 60 min; 0.043% of 380,000 active; Potency, µM (top dose mostly 57.5 µM), inactives show top-dose activity change, negative = inhibition, most hits filed as inhibitors; P07378; AID 602233; further: nearly all actives have a fitted effect of over 60% in size
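Recombinant glycosomal PGK reaction used 1,3-bisphosphoglycerate generated in-well by GAPDH (100nM final) in 100mM TEA pH 7.6, 5mM MgCl2, 0.01% Tween-20. After 60 minutes at room temperature, ATP was read by Kinase-Glo Plus luminescence end-point.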
USP2a block – USP2a (human) protease inhibition. 0.01% of 330,000 active. USP2 core, Ub-CHOP2 coupled fluorogenic reporter, 485/531. Potency, µM (doses to about 38.3 µM), without a hit: at the highest dose activity change, negative = inhibition, usual class: inhibitors. O75604;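 further: plate controls were DMSO wells for no effect and full inhibition by NEM control for full effect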
Target sequence (O75604 whole entry, looked up): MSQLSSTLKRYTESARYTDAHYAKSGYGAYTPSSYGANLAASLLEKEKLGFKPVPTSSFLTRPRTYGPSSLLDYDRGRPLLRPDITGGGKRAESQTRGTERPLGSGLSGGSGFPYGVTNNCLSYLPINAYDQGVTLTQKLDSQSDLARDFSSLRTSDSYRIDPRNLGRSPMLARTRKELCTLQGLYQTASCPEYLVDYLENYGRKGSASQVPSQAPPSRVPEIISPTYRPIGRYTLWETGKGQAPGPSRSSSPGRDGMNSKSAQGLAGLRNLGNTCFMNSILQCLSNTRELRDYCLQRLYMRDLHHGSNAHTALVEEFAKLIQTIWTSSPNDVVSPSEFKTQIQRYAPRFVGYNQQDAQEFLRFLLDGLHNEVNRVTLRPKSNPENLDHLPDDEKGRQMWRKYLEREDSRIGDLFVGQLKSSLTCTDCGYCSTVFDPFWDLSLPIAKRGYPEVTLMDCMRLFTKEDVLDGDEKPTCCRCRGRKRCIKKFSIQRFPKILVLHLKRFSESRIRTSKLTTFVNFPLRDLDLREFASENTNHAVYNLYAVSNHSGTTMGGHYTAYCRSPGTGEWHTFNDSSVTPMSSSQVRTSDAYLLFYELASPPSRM
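Deubiquitinase activity read as fluorescence (485/531 nm) after Ub-CHOP2 cleavage activates the enterokinase reporter on its substrate; USP2 core 10nM, Ub-CHOP2 and substrate 25nM each, 30min compound preincubation then 60min RT; data normalized to NEM, curves fitted.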
GLS inh – blocks human kidney-isoform glutaminase activity; 0.21% of 410,000 active; Potency, µM (doses to about 45.5 µM), for inactives: top-dose activity change, negative = inhibition, hits mostly inhibitors; GLS enzymatic activity, qHTS titration; AID 624170; O94925
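hKGA in 45 mM KH2PO4 pH 8.2, 0.02% Tween-20 with pin-transferred compounds; 1 mM L-glutamine (stock) plus glutamate oxidase/HRP/Amplex Red coupling added. Fluorescence read initially and after 30 min at RT.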
Numbers without * were called inactive; i = inactive; ? = inconclusive; nt = not tested or not shown. The call rests on the fitted dose curve; in most records, active means well fitted curve in the direction sought with a large enough effect; inconclusive means small, poorly fitted or top-dose-only effect, or another doubt; inactive means no such curve, though single readings can be large; an effect the other way counts as inactive or inconclusive. Unless noted, on the % scale 0 is the no-effect control and ±100 the full control effect; potency means the concentration at half of the fitted maximal effect.

SMILES	GCN5L2 inh	Tb PFK inh	Tb PGK inh	USP2a block	GLS inh
CN1CCN(Cc2cc(COCc3ccccc3)c3cccnc3c2O)CC1	-4.4%	16.5%	-0.4%	-8.1%	3.98µM*
O=C(CCCCCCCCC#CI)Oc1ccccc1	nt	nt	nt	nt	-8.1%
Oc1ccc(N=C/C=C/c2cccc(Br)c2)cc1-c1nc2ccccc2s1	-5.5%	-0.4%	-6.4%	1.9%	14.1µM*
O=C(Nc1cccc2ccccc12)NC1CCCCC1	-1.8%	6.8%	-9.3%	1.7%	7.5%
COc1ccc(-c2cc3ccc(O)c(CN4CCC(C)CC4)c3oc2=O)cc1	28.2µM*	nt	-0.5%	nt	4.6%
CN(c1ccc(OCC(=O)OCC(=O)Nc2ccc(Br)cc2)cc1)S(=O)(=O)c1cccs1	-12.4%	0.3%	-8.1%	0.8%	-2.1%
Cc1ccc(C2=Nc3ccccc3NC(c3ccncc3)=N2)cc1	-5.3%	nt	nt	nt	10.5%
COc1cccc(CNC(=O)C2CCCN(S(=O)(=O)c3ccc4c(ccn4C)c3)C2)c1OC (stereo not drawn)	2.9%	nt	6.8%	nt	-2.9%
COc1ccc(Br)cc1/C=N/N1C(=O)CSC1=S	-20.8%	-0.1%	7.3%	1.8%	20µM*
CN(c1ccc(OCC(=O)OCC(=O)Nc2ccccc2)cc1)S(=O)(=O)c1cccs1	10µM*	11.3%	-5.6%	0.7%	4.6%
CC(C)N1[N]C(=C2C=c3cc(O)ccc3=N2)c2c(N)ncnc21	nt	nt	nt	nt	-0.2%
COc1cccc(C2(O)CC(C(F)(F)F)=NN2C(=O)c2ccccn2)c1 (stereo not drawn)	25.1µM*	-0.4%	-2.8%	-0.7%	24.9%
CCCCCCCCCCCCCCCCCCc1ccc(C(=O)/C=C/C(=O)O)cc1	-4.0%	nt	nt	nt	nt
O=C(OC1Cc2c(O)cc(O)cc2OC1c1cc(O)c(O)c(O)c1-c1c(C2Oc3cc(O)cc(O)c3CC2O)cc(O)c(O)c1O)c1cc(O)c(O)c(O)c1 (stereo not drawn)	15.8µM*	nt	nt	nt	nt
O=C(/C=C/Nc1ccc(S(=O)(=O)Nc2cnc3ccccc3n2)cc1)c1ccccc1	-6.0%	0.8%	3.6%	0.1%	18.0%
O=C(O)C(Cc1ccccc1)n1cccc1 (stereo not drawn)	-11.3%	-3.6%	-6.4%	-0.1%	12.6µM*
Oc1ccccc1C(Nc1nccs1)c1ccc2cccnc2c1O (stereo not drawn)	-0.7%	-4.1%	5.0%	0.3%	15.8µM*
COC(=O)C1=C(C)NC(C)=C(C(=O)O[C@H]2CCN(Cc3ccccc3)C2)C1c1cccc([N+](=O)[O-])c1 (stereo partly drawn)	nt	nt	nt	nt	14.6%
COc1cc(NC(=O)Cn2c(C)cc(C)c(C#N)c2=O)cc(OC)c1	-6.2%	nt	-1.9%	nt	1.2%
CN(C)CCOC1=Cc2ccccc2Sc2ccc(Cl)cc21	nt	nt	nt	nt	2.2%
C[C@H]1c2cccc(O)c2C(O)=C2C(=O)[C@]3(O)C(O)=C(C(N)=O)C(=O)[C@@H](N(C)C)[C@@H]3[C@@H](O)[C@@H]21	?	0.9%	-3.7%	-20.6%	46.0%
COc1cc(/C=C(\C#N)C(N)=O)cc(CSc2nc3ccccc3s2)c1O	28.2µM*	nt	nt	nt	nt
Cc1ccc(Cn2c(C(C)Nc3nc(-c4ccc(C)cc4)cs3)nc3cc(Cl)c(Cl)cc32)cc1 (stereo not drawn)	-12.4%	-3.1%	?	-1.8%	10µM*
COc1ccc(-n2cc(C(=O)NC(C)c3ccccc3)c3ccccc3c2=O)cc1 (stereo not drawn)	-20.0%	nt	8.4%	nt	5.2%
O=C(NNC(=O)C1[C@H]2CCCC[C@@H]12)Nc1cccc2ccccc12 (stereo partly drawn)	25.1µM*	1.4%	6.6%	14.5%	-0.1%
